# Source: paper PMC4336329 (PLoS ONE, 2015)
# The campaign covered roughly 310,000 compounds. About 2,200 (0.71%) showed an effect of 50% or more. Effects have a minus sign here. Shown is part of a subset that was picked to be rich in strong results.
# Target: human ether-à-go-go-related gene (hERG) potassium channel (human, UniProt Q12809)
# Assay: primary screen, population patch clamp on CHO cells stably expressing hERG; higher = less effect of the substance
# Experimental: Briefly, Chinese hamster ovary (CHO) cells stably expressing the hERG channel were dislodged from tissue culture flasks and dispensed into PPC plates. […] During the recording, background leak currents were estimated by a 100 ms step to -80 mV from an initial holding potential of -70 mV and subtracted from the subsequent current measurement. The campaign was conducted in two phases using slight differences in recording protocol. In the first phase, the initial voltage pulse used a 100 ms step to -30 mV from a holding potential of -70 mV, a 2 s conditioning step to +25 mV, and a 2 s test step to -30 mV. During the second phase of the screen, the potential during the conditioning step was raised to +45 mV. In both phases of the campaign, a secondary voltage pulse was applied using the same parameters as the second phase initial pulse. The initial and secondary pulses were applied in the absence of compound, and upon application of 1 μM and 10 μM test concentrations. Small molecule effects on hERG current density were quantified by […].
# human ether-à-go-go-related gene (hERG) potassium channel, sequence (Q12809 whole entry, looked up): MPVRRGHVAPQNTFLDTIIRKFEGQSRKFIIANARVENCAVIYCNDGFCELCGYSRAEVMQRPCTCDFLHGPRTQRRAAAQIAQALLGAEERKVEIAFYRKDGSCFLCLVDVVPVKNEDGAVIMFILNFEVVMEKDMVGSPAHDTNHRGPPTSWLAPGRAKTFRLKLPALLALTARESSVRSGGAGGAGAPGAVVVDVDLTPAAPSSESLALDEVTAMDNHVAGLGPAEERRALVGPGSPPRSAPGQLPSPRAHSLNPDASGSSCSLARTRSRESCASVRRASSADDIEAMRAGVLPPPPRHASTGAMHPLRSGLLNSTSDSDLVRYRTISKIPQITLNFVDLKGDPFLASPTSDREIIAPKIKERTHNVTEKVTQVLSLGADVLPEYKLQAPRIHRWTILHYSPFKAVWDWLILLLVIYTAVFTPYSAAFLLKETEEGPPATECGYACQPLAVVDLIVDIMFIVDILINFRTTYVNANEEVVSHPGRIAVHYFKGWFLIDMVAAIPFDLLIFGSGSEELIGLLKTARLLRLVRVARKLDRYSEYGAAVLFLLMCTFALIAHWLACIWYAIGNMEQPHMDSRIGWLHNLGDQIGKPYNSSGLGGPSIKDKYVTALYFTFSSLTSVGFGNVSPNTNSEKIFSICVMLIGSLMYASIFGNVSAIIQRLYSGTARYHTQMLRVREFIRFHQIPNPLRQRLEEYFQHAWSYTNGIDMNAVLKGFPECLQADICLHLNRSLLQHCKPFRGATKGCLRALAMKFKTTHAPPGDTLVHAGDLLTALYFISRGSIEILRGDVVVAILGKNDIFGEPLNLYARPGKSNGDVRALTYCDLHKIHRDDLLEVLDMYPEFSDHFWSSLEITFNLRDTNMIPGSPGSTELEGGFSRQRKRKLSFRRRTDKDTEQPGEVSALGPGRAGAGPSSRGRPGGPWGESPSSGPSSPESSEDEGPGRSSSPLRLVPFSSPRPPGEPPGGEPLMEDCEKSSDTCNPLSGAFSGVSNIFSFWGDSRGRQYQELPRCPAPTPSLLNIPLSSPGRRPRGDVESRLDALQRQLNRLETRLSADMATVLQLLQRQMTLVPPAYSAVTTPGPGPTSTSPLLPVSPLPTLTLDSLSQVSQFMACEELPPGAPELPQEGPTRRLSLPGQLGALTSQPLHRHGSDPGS
row,Structure (SMILES),"hERG current change (%, negative = inhibition) at 1uM [%]"
1,CCC(=O)c1ccc(OCC(O)CN2CCCCC2)cc1.Cl (stereo not shown),3.96
2,COc1cc(C(C)=O)ccc1OCCCN1CCC(Cc2ccccc2)CC1.O=C(O)C(=O)O,-82.8
3,Cc1cc(C)c2cc(CN(CCN3CCCC3)C(=O)Nc3ccc(F)cc3)c(=O)[nH]c2c1,-57.9
4,O=C(NCc1ccncc1)c1nc(-c2cccs2)no1,-0.652
5,Cc1ccc(-n2cccn2)c(CN2CCCC(CNC(=O)c3ccc(F)cc3)C2)c1 (stereo not shown),-78.9
6,O=c1c2ccccc2nc(SCCN2CCCCC2)n1CCc1ccccc1,-10
7,O=C(NCc1ccco1)c1n[nH]c(=O)c2ccccc12,11.8
8,COc1ccc(OCC(O)CN(C2CCCCC2)C2CCCCC2)cc1.Cl (stereo not shown),-37.9
9,CCOC(=O)c1cnc2ccccc2c1NCCO,-15.2
10,CCN(CC)S(=O)(=O)c1ccc(-n2cnc3cc(C)c(C)cc32)nc1,14.1
11,COc1ccc(N(C(=O)c2ccc(Cl)cc2)C2=CC3CCC(C2)N3C)cc1.Cl (stereo not shown),-76.1
12,NC(=O)CSc1nc2c(c(=O)n1-c1ccccc1)C1(CCCCC1)Cc1ccccc1-2,16.4
13,O=C(CN(Cc1ccc(Br)cc1)S(=O)(=O)c1ccccc1)NCC1CCCO1 (stereo not shown),11.8
14,OCc1ncccc1O,8.62
15,OCC1(CCCc2ccccc2)CCN(Cc2ccc(F)cc2)CC1,-25.3
16,CC(=O)Nc1ccc(S(=O)(=O)N2CCN(c3cc(C)nc4ncnn34)CC2)cc1,-9.05
17,Cc1ccccc1OCCC(=O)OCC(=O)c1c(N)n(CC(C)C)c(=O)n(C)c1=O,-63.8
18,O=C(C[n+]1ccc(C(=O)N/N=C/c2ccc(Br)cc2)cc1)c1ccccc1.[Br-],-32.5
19,CN1CCN(C(=O)/C(=C/c2ccc([N+](=O)[O-])cc2)NC(=O)c2ccccc2)CC1,-90.4
20,CC(=O)NCCC(=O)N(C)CC1CCN(CCc2cccc(C(F)(F)F)c2)CC1,12.5
21,CCc1nn(CC(=O)NCCCN2CCN(C)CC2)c(=O)c2cc3sccc3n12,5.53

row,Structure (SMILES),"hERG current change (%, negative = inhibition) at 1uM [%]"
1,COc1ccc(C(=O)N=C2SC3CS(=O)(=O)CC3N2Cc2ccc(OC)c(OC)c2)cc1 (stereo not shown),10.7
2,COC(=O)c1sccc1-n1cccc1C(=O)N1CCOCC1,-11.6
3,Cc1csc(SC(C)C(=O)NC2CCCCC2C)n1 (stereo not shown),7.18
4,CCN1CCN(c2oc(COc3ccc(Cl)cc3)nc2C#N)CC1,-79.3
5,NC(=O)COC(=O)c1ccc(Oc2ccccc2)cc1,4.12
6,Cc1nn(CC(=O)Nc2c(C)n(C)n(-c3ccccc3)c2=O)c(C)c1[N+](=O)[O-],8.99
7,COC(=O)c1ccccc1C(=O)N(Cc1cccnc1)CC1CCCN(C2CCCCC2)C1 (stereo not shown),-7.49
8,O=C(CSc1ccc2nnc(-c3ccccn3)n2n1)Nc1cccc(F)c1,-7.83
9,CC(=O)c1ccc(S(=O)(=O)Nc2ccccc2C(=O)NC2CC2)cc1,9.72
10,CCCOc1ccc(C2=CSC3=NCCN23)cc1[N+](=O)[O-],-68.4
11,Cc1cc(C)c[n+](CC(=O)c2ccc(C)c([N+](=O)[O-])c2)c1.[Br-],4.61
12,N#Cc1ccc(CN2CCN(C(=O)CC(NC(=O)c3ccccc3)c3ccccc3)CC2)cc1 (stereo not shown),-84.7
13,Cc1cc(=O)n(C)c(=O)n1CCCCCCOc1ccc([N+](=O)[O-])cc1,-11.1
14,C=CCOc1ccccc1CN1CCC(Oc2cc(C(=O)NC3CC3)ccc2OC)CC1,-66.6
15,CCOc1cc(C2C(C(=O)OCC(C)C)=C(C)N=C3SCCC(=O)N32)ccc1OC(C)=O (stereo not shown),-0.245
16,COc1ccc2nc3ccccc3nc2c1NC(=O)c1ccccc1Cl,-1.38
17,CC(=O)Nc1ccc(SC[C@H](Cc2ccccc2)N2CCN(CCc3ccccc3)CCC2=O)cc1,4.37
18,Fc1ccc(NC(=S)NC2CCN(Cc3ccccc3)CC2)cc1,6.75
19,Cl.O=C(NC(=S)NC1CCN(Cc2ccccc2)CC1)c1ccc(F)cc1,-57.5
20,COc1cc(C(=O)N2CCN(C/C=C/c3ccccc3)CC2)cc(OC)c1C,6.9
21,Nc1nc(SCC(=O)c2ccc([N+](=O)[O-])cc2)n[nH]1,1.72

row,Structure (SMILES),"hERG current change (%, negative = inhibition) at 1uM [%]"
1,O=C(O)c1cccc(-n2cc(-c3cccc(C(F)(F)F)c3)cn2)c1,4.88
2,CC(=O)N=c1c(C#N)cc2c(=O)n3ccccc3nc2n1CCCOC(C)C,8.03
3,Cc1cccc(NC(=O)CNC(=O)COc2cc(F)ccc2[N+](=O)[O-])c1C,15.4
4,O=C(Nc1ccccc1N1CCN(C(=O)c2ccccc2)CC1)c1cccc(Cl)c1,-12.6
5,CCCCN(C(=O)/C=C/c1ccco1)c1c(N)n(Cc2ccccc2)c(=O)[nH]c1=O,7.19
6,O=C(O)CCN1C(=O)c2ccccc2C1=O,19.2
7,OCCC1CN(Cc2cc(F)ccc2-n2cccn2)CCN1C1CCCC1 (stereo not shown),3.09
8,Cc1cc(C(=O)NC2CCCCC2)on1,10.2
9,O=C(Oc1cccc2cccnc12)c1cccc(N2C(=O)C3C4CCC(C4)C3C2=O)c1 (stereo not shown),3.55
10,Cc1cccn2c(=O)c3cc(C(=O)NCc4ccco4)c(=N)n(C(C)C)c3nc12,-84.9
11,Cn1c(=O)c2c(nc(SCCN3CCCCC3)n2Cc2ccc(Cl)cc2)n(C)c1=O,-48.9
12,CN1CCN(CCCCOc2ccccc2-c2ccccc2)CC1.O=C(O)C(=O)O,16.8
13,CC(=O)OC(C(=O)NC1CCCCC1)c1ccccc1 (stereo not shown),9.71
14,COc1cc(C(=S)N2CCOCC2)ccc1OC(=O)c1ccc([N+](=O)[O-])cc1[N+](=O)[O-],15.5
15,Cc1cccn2c(=O)c3cc(C(=O)NCc4ccco4)c(=N)n(C4CCCCC4)c3nc12,-84.8
16,OCC1(Cc2ccccc2)CCN(CCCC2CCCC2)CC1,-79
17,CC(=O)Nc1ccc(C(=O)NC2CCCC2)cc1,6.35
18,O=C(NC1CCCCC1)C(c1ccncc1)N(C(=O)Cn1nnc(-c2cccs2)n1)C1CCCC1 (stereo not shown),-4.68
19,COc1ccc(N2C(=O)CCC(C(=O)N3CCN(c4ccccn4)CC3)C2c2ccc(F)cc2)cc1 (stereo not shown),-21.3
